Assay outcomes from PubChem BioAssay.
3T3 cytotox: Cytotoxic Profiling in NIH 3T3 Cell Line of Diverse Libraries Using Quantitative High-Throughput Screening; AID 1345082, 2018; NIH 3T3 viability, CellTiter-Glo ATP luminescence, 48-72 h; 94,000 compounds, 4.3% hits; Potency, µM (top dose mostly 96.7 µM), inactives show at the top dose activity change, negative = cytotoxicity, actives largely listed as inhibitors; further: nearly all actives have a fitted effect of over 55% in size
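Cytotoxicity is measured as loss of cellular ATP: NIH 3T3 cells (400/well) are exposed to compound for 48 or 72 hr at 37 °C, then CellTiter-Glo luminescence is imaged after 10 min at room temperature.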
FLuc inh: Firefly luciferase inhibition profiling of diverse chemical library using quantitative high-throughput screening; 76,000 compounds, 2.5% hits; Potency, µM (highest dose often 115 µM), hits mostly inhibitors; purified P. pyralis luciferase, luminescence, biochemical; Luciferin 4-monooxygenase (Photinus pyralis), P08659; AID 1347043, 2019; further: nearly all actives have a fitted effect of over 65% in size
Target sequence (P08659 whole entry, looked up): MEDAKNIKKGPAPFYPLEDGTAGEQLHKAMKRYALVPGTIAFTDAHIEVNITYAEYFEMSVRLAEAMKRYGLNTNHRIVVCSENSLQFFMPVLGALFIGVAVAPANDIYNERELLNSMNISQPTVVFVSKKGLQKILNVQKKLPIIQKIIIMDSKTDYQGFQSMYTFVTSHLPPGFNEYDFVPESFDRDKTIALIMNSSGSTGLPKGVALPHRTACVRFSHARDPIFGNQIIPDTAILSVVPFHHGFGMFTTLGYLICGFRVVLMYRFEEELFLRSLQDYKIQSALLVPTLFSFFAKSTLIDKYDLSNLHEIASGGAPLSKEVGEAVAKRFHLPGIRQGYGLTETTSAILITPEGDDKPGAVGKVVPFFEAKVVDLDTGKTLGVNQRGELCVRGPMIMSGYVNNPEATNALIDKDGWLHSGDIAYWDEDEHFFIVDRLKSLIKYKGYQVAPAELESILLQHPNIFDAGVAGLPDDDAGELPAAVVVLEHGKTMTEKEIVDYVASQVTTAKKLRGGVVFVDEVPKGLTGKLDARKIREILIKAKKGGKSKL
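Inhibitors were tested against purified firefly luciferase in a biochemical, low-substrate format (both substrates at 10uM) and luminescence measured with a CCD imager.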
HEK293 tox: Cytotoxic Profiling in HEK 293 Cell Line of Diverse Libraries Using Quantitative High-Throughput Screening. HEK 293 viability, ATP luminescence (CellTiter-Glo), 48-72 h. Potency, µM (titrated, usually from 115 µM), without a hit: at the highest dose activity change, negative = cytotoxicity, hits mostly inhibitors. 94,000 compounds, 6.6% hits. AID 1345083, 2018; further: nearly all actives have a fitted effect of over 60% in size
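HEK 293 cells seeded at 250 cells/well were exposed to compound for 48 or 72 hr at 37 degree Celsius. Viability taken as ATP content by CellTiter-Glo luminescence.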
GPT2 inhibitor: Primary qHTS assay for inhibitors of Glutamate pyruvate transaminase 2 (GPT2) | AID 1671188, 2021 | 100,000 compounds, 0.25% hits | Potency, µM (series often up to 57.7 µM), for inactives: at the highest dose activity change, negative = inhibition, actives largely listed as inhibitors | Alanine aminotransferase 2 (Homo sapiens), Q8TD30 | Recombinant GPT2, coupled pyruvate oxidase/HRP Amplex Red fluorescence; further: nearly all actives have a fitted effect of over 60% in size
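Inhibition is scored from Amplex Red fluorescence generated when pyruvate oxidase and HRP act on pyruvate released by GPT2. Reactions contain 10ng/uL enzyme, 250uM a-KG and 2mM L-alanine and run 30 min at room temperature.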
hNpr1 antagonist: Natriuretic polypeptide receptor (hNpr1) antagonism - Primary qHTS; Potency, µM (highest dose often 46.3 µM), for the others: top-dose activity change, negative = inhibition, most hits filed as inhibitors; Atrial natriuretic peptide receptor 1 (Homo sapiens), P16066; 76,000 compounds, 1.6% hits; AID 1347048, 2019; HEK293 hNpr1 GloSensor cGMP, ANP-stimulated luminescence; calls by dose curve; further: nearly all actives have a fitted effect of over 60% in size
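Compound pre-incubated 30 min at room temperature on GloSensor-loaded HEK293 cells stably carrying hNpr1 and the pGS-40F cGMP biosensor. Stimulation uses hNppA at 0.1 nM final; luminescence is taken at baseline and 20 min post-agonist.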
Starred values were filed as active, the others as inactive; i = inactive; ? = inconclusive; . = not tested or not shown; [ ] = another dose, or the depositor's remark. Only some compounds are listed: those with a hit (about 10% of all), similar ones and a draw of the others. Unless noted, the call rests on the fitted dose curve; in most records, active means well fitted curve in the direction sought with a large enough effect; inconclusive means small, poorly fitted or top-dose-only effect, or another doubt; inactive means no such curve, though single readings can be large; an effect the other way counts as inactive or inconclusive. On the % scale 0 is the no-effect control and ±100 the full control effect; potency means the concentration at half of the fitted maximal effect.

SMILES | 3T3 cytotox | FLuc inh | HEK293 tox | GPT2 inhibitor | hNpr1 antagonist
Cc1cnc(C2CCC2)n1CCNC(=O)c1cc(C2CC2)[nH]n1 | i | i | -6% | i | 3%
CN(C)C(C(=O)N1CCC(C(=O)N2CCCC2)CC1)c1cccc(F)c1 (centres undefined) | -4% | i | -3% | -8%[11.5 µM] | 0%
Cc1c(Cl)cccc1NC(=O)C[C@H]1NC(=O)c2ccccc2NC1=O | ? | i | 45µM* | 2% | 2%
COc1ccc(OCC2CC3(CCCCC3)CN2S(=O)(=O)c2c(C)noc2C)cc1 (centres undefined) | -28% | . | 28µM* | -9% | .
O=C(CCc1c[nH]c2ccccc12)N1CCC[C@H](n2c(=O)n(CC3CC3)c3cccnc32)C1 | ? | i | 79µM* | -9% | -3%
O=[S+]1([O-])NCC2(CCN(Cc3ccc(OC(F)(F)F)cc3)CC2)Nc2ccccc21 | ? | i | 40µM* | 2% | 1%
CC(C)CCN1C[C@@H]2[C@H](C1)N(CCOc1ccccc1)C(=O)C(C)(C)[S+]2(=O)[O-] | ? | i | 112µM* | i | 5%[70.6 µM]
Cc1cc2cc(-c3c(C)noc3C)nc(NC3CC3)c2o1 | ? | i | ? | -6%[88.5 µM] | 2%[70.6 µM]
COc1ccc2c(c1)C=C(CN1CCCC(O)(CN(C)C)C1)CO2 (centres undefined) | -15% | i | ? | ? | 5%
COCCN1CCNc2cc(Nc3cccc(N(C)C)c3)ncc2C1 | ? | ? | ? | i | -2%[70.6 µM]
O=C1CO[C@H]2CCN(Cc3ccccc3Cl)CC[C@@H]2N1c1ccccc1 | ? | i | 79µM* | -16%[88.5 µM] | -26%[70.6 µM]
Cc1cnn(CC(=O)N2CC(F)(F)C[C@H]2c2nc(C3CC3)no2)c1 | 0% | i | i | i | 0%
CC(Oc1cccc(Cl)c1)C(=O)N1CCN(c2cc(-c3cccs3)[nH]n2)CC1 (centres undefined) | ? | i | 35µM* | -7% | ?
COc1ccccc1NC(=O)c1cc2c(n1C)CCN(Cc1ccc(F)cc1)C2 | ? | 16µM* | 32µM* | -9% | 6%
CCN1c2cc(C(=O)NCc3ccccc3)ccc2C(=O)N2CCCCCC21 (centres undefined) | -24% | i | 40µM* | i | -6%
CCc1nc2c(c(-c3ccc(Cl)cc3)n1)CN(Cc1ccc(C(F)(F)F)cc1)CC2 | ? | i | 89µM* | i | 3%
c1cncc(Cc2noc(C3CN(Cc4ccsc4)C3)n2)c1 | 25µM* | i | ? | -24% | -6%
COc1ccc(-c2cc(C[C@H]3CNCC[C@H]3CC(=O)NCc3cccnc3)no2)cc1 | -23%[174 µM] | i | -15%[172 µM] | 0%[88.5 µM] | -9%[70.6 µM]
CCOC(=O)CCCOc1cccn2c(=O)c(-c3cc(C)n(-c4cccc(C)c4)n3)c(C)nc12 | -2% | i | -12% | -11% | -2%
O=C(C1CCCN1C(=O)Nc1ccc(Cl)cc1)N1CCC(N2Cc3cccn3C2=O)CC1 (centres undefined) | 28µM* | . | ? | 0% | .
Cc1cc(C)n(CC(=O)N2CCCC(C)(Cc3ccc4c(c3)OCO4)C2)c(=O)n1 (centres undefined) | -4% | i | -2% | -5% | -2%
COc1ccc(-c2cnc3[nH]cc(CC(=O)N4CCC(OC)CC4)c3c2)cc1 | ? | 22µM* | ? | i | -13%[70.6 µM]
CNC(=O)c1cc(-c2ccc(C)cc2)cc2c1OCCN2Cc1cccnc1 | ? | i | ? | -1%[88.5 µM] | 6%[70.6 µM]
O=C(Nc1ccccc1)c1cc2n(n1)CC(c1ccc3c(c1)OCO3)OC2 (centres undefined) | ? | ? | ? | i | ?
COc1ccccc1Nc1ccnc(N2CCCC(C(=O)NCc3cccc(F)c3)C2)n1 (centres undefined) | 13µM* | . | 11µM* | -1% | .
SMILES | 3T3 cytotox | FLuc inh | HEK293 tox | GPT2 inhibitor | hNpr1 antagonist
O=[S+]1([O-])NCC2(CCCN(Cc3ccc(OC(F)(F)F)cc3)C2)Nc2ccccc21 (centres undefined) | 45µM* | i | ? | -13% | -25%
CC1(c2ccccc2)N(Cc2ccccc2C#N)C(=O)OC12CCN(C(=O)c1cccc(O)c1)CC2 (centres undefined) | ? | i | ? | 0% | -6%
O=C(Cn1ccn2nc(-c3ccccc3)c(CO)c2c1=O)Nc1cc(Cl)cc(Cl)c1 | -24% | i | 50µM* | 2% | 0%
COc1ccccc1-c1cccc(CN2CCCC(C(=O)Nc3ccccc3Cl)C2)c1 (centres undefined) | ? | . | ? | 2% | .
O=C(O)CC1(CC(=O)N2CC[C@H]3COC(=O)N3c3cc(F)ccc3C2)CCCC1 | -3%[174 µM] | i | -7%[172 µM] | ? | -5%[70.6 µM]
O=C(Nc1ccc2c(N3CCCC3)ncnc2c1)c1cccc(F)c1 | ? | i | ? | i | -3%
COC(=O)[C@@H]1Cc2ncn(Cc3ccccc3)c2CN1S(=O)(=O)c1cccs1 | -2%[174 µM] | i | i | -17%[88.5 µM] | 3%[70.6 µM]
COCCNC(=O)[C@H]1C[C@H](Oc2ccccc2)CN1Cc1ccc2[nH]ccc2c1 | ? | i | 10µM* | -19% | -4%
O=C(C[C@@H]1CCNC[C@@H]1Cc1cc(-c2ccc(F)cc2)on1)NCc1cccnc1 | 2%[138 µM] | i | -2%[172 µM] | -15%[88.5 µM] | -2%[70.6 µM]
Cc1cc2cc(-c3c(C)noc3C)nc(N3CCN(c4ccccn4)CC3)c2o1 | 28µM* | i | 13µM* | ? | -9%[70.6 µM]
CNC(=O)[C@@H](c1ccc(OC)cc1)N1CCC[C@H]1C(=O)NCC1CCCCC1 | 100µM* | i | ? | -6%[88.5 µM] | 0%[70.6 µM]
CCN(Cc1noc(C)n1)C(=O)c1coc(COc2ccc3c(c2)OCO3)n1 | -23% | i | -28% | ? | 4%
O=c1c2nc(NCc3ccccc3)ccc2ncn1Cc1ccccc1 | 35µM* | i | ? | -1%[88.5 µM] | 2%[70.6 µM]
CCCN(C)c1nccnc1OC1CCN(C(=O)c2ccn[nH]2)C1 (centres undefined) | -28% | 22µM* | ? | ? | -3%
CC[C@H]1CN(C(C)=O)CC[C@H]1CC(=O)NCc1ccccc1OC | -23%[174 µM] | i | -8%[172 µM] | 0%[88.5 µM] | 3%[70.6 µM]
